In the library only some 2.2% were active in any assay of this set; here they are far more common.
VLA-4 inh = inhibition in human VLA-4 binding assay, primary screen, VLA-4 allosteric modulator project, MLPCN library, flow cytometry, VLA-4 expressing cells; Integrin alpha-4 (Homo sapiens), P13612; ligand binding flow cytometry; inhibition, % (about 7 µM as worked out from the volumes in the protocol); 0.2% of 330,000 active; in the data active = inhibition above about 50%
Target sequence (P13612 whole entry, looked up): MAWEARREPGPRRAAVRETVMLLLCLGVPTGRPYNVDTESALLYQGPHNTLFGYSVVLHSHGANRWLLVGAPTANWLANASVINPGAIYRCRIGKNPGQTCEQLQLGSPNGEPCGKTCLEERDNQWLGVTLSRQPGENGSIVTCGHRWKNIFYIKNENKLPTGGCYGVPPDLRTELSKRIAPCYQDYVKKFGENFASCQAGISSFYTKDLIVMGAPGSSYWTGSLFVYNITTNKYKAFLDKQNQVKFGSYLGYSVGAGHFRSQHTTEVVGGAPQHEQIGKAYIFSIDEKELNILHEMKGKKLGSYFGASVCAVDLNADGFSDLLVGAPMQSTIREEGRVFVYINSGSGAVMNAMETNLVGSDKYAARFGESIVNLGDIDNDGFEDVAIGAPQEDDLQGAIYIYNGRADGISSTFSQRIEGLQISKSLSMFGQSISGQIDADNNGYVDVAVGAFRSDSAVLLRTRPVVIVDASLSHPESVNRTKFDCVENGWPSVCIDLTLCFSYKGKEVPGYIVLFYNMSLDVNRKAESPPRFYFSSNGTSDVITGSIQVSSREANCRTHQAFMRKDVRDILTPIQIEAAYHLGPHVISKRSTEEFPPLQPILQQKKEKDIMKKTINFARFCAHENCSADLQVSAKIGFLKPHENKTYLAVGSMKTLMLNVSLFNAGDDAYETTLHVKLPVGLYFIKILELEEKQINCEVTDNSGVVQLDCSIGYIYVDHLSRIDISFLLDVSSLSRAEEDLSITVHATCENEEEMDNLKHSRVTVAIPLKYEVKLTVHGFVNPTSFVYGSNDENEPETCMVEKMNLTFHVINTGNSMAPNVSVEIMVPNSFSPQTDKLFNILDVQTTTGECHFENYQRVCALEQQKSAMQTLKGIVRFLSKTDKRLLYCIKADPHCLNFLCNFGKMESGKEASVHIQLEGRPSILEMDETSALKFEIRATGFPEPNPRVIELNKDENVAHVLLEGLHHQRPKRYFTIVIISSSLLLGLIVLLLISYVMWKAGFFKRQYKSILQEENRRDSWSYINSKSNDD
MEKK3 PB1 HTS = modulators of MEKK3-MEK5 PB1 binding, primary screen, biochemical, wildtype MEKK3, multiplex bead flow cytometry, Alexa488-MEK5 | AID 1529, 2009 | 1.4% of 290,000 active | Mitogen-activated protein kinase kinase kinase 3 (Homo sapiens), Q99759 | bead-based flow cytometry, Alexa488-MEK5 binding to MEKK3; actives lie on both sides; 0 = blocked by unlabeled MEK5, 100 = vehicle | binding response (% of control), % at 10 µM;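 active = binding response more than 3 SD above or below the average of its plate-row segment, actives on both sides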;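 note: Alexa488 bead fluorescence after subtracting the streptavidin-only scavenger bead signal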
MEKK2mut PB1 HTS = MEK5 binding signal on mutant MEKK2 PB1, primary screen, biochemical, multiplex bead flow cytometry, Alexa488-MEK5; 0.35% of 290,000 active; percent response, % at 10 µM; Alexa488-MEK5 binding to MEKK2 mutant; AID 1530, 2009; in the data active = percent response above about 24%, passing the limit was not always enough
MEKK2wt PB1 HTS = modulators of MEK5 binding to wildtype MEKK2, primary screen, biochemical, multiplex bead flow cytometry, Alexa488-MEK5. AID 1531, 2009. Mitogen-activated protein kinase kinase kinase 2 (Homo sapiens), Q9Y2U5. binding response (% of control), % at 10 µM. 1.1% of 290,000 active. Alexa488-MEK5 binding to MEKK2 WT; actives lie on both sides; in the data active = binding response below about 67% or above about 130%
MEKK2wt confirm = modulators of MEK5 binding to wildtype MEKK2, confirmation, biochemical, single concentration, multiplex bead flow cytometry; shares compounds with MEKK3 PB1 HTS; Alexa488-MEK5 binding to MEKK2 WT; actives lie on both sides; binding response (% of control), % at 10 µM; 2.4% of 5,900 active; AID 1892, 2009; in the data active = binding response below about 16% or above about 210%; inactive = in between
MEKK2mut confirm = mutant MEKK2 PB1-MEK5 binding signal retest – biochemical, single concentration, multiplex bead flow cytometry, confirmation; shares compounds with MEKK3 PB1 HTS; Alexa488-MEK5 binding to MEKK2 mutant; percent response, % at 10 µM; 2% of 5,900 active; AID 1893, 2009; in the data active = percent response mostly above about 71%, no sharp cut-off; inactive = mostly below about 38%;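 note: higher means compound restores mutant binding toward wildtype level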
MEKK3-MEK5 inh = MEKK3 wild-type PB1 binding to MEK5, inhibitors, confirmation, biochemical, bead multiplex flow cytometry, single concentration, wildtype. 1.8% of 5,900 active. shares compounds with MEKK3 PB1 HTS. binding response (% of control), % at 10 µM. Alexa488-MEK5 binding to MEKK3; hits give low values. AID 1894, 2009;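 active = binding response below 72% of control, or above a set upper limit, though filed actives all read lower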;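 note: 100% = DMSO only wells and 0% = binding blocked by excess unlabeled MEK5; lower values mean stronger disruption of MEK5 binding to MEKK3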
The depositor's hits bear a star.

`CSc1ccc(-c2sc(Nc3ccccc3)n[n+]2-c2ccc(F)cc2)cc1` gave VLA-4 inh 25, MEKK3 PB1 HTS 109, MEKK2mut PB1 HTS 28*, MEKK2wt PB1 HTS 139*, MEKK2wt confirm 128, MEKK2mut confirm 12 and MEKK3-MEK5 inh 111.
Screening CC(=O)N1N=C(c2ccco2)CC1c1ccc(C)cc1 (configuration not stated) returned VLA-4 inh 16, MEKK3 PB1 HTS 135*, MEKK2mut PB1 HTS 1, MEKK2wt PB1 HTS 110, MEKK2wt confirm 103, MEKK2mut confirm 1 and MEKK3-MEK5 inh 105.
`Cc1ccc(C(=O)NCCc2nnc3ccc(SCC(=O)Nc4c(C)cc(C)cc4C)nn23)cc1` gave VLA-4 inh 3, MEKK3 PB1 HTS 133*, MEKK2mut PB1 HTS 1, MEKK2wt PB1 HTS 108, MEKK2wt confirm 103, MEKK2mut confirm 2 and MEKK3-MEK5 inh 101.
CC(C)(C)Cc1nnc(NC(=O)Cc2ccc([N+](=O)[O-])cc2)s1 was read as VLA-4 inh 0, MEKK3 PB1 HTS 94, MEKK2mut PB1 HTS -4 and MEKK2wt PB1 HTS 93.
Screening CCOC(=O)C1(CC2CCCCO2)CCN(Cc2cc3ccccc3[nH]2)CC1 (configuration not stated) returned VLA-4 inh 9, MEKK3 PB1 HTS 99, MEKK2mut PB1 HTS -7 and MEKK2wt PB1 HTS 97.
Screening CCC[C@@H](CN[C@@H](CNC)C(C)C)NCCCCc1ccccc1 returned VLA-4 inh 11, MEKK3 PB1 HTS 104, MEKK2mut PB1 HTS -3 and MEKK2wt PB1 HTS 119.
Screening CSc1cccc(CN2CCC(CO)(Cc3cccc(C(F)(F)F)c3)CC2)c1 returned VLA-4 inh 25, MEKK3 PB1 HTS 105, MEKK2mut PB1 HTS 17, MEKK2wt PB1 HTS 138*, MEKK2wt confirm 126, MEKK2mut confirm 17 and MEKK3-MEK5 inh 108.
For O=C(COC(=O)CCC(=O)c1cccs1)NCCc1ccccc1 the results were VLA-4 inh 14.
For N[C@@H](Cc1ccccc1)c1nnc(SC/C=C/c2ccccc2)o1 the results were VLA-4 inh -13, MEKK3 PB1 HTS 99, MEKK2mut PB1 HTS 0 and MEKK2wt PB1 HTS 100.
For CC(/C=N/n1c(-c2ccccn2)n[nH]c1=S)=C\c1ccccc1 the results were VLA-4 inh -1, MEKK3 PB1 HTS 100, MEKK2mut PB1 HTS 5 and MEKK2wt PB1 HTS 103.
Screening COCCN(C(=S)Nc1ccc(OC)cc1)C1CCN(C(C)=O)CC1 returned VLA-4 inh 10, MEKK3 PB1 HTS 99, MEKK2mut PB1 HTS 0 and MEKK2wt PB1 HTS 102.
For COc1ccc(CC(=O)NNc2ncnc3c2cnn3-c2ccccc2)cc1 the results were VLA-4 inh 16, MEKK3 PB1 HTS 136*, MEKK2mut PB1 HTS 0, MEKK2wt PB1 HTS 103, MEKK2wt confirm 89, MEKK2mut confirm -2 and MEKK3-MEK5 inh 97.
Screening CC(=O)N1N=C(c2ccco2)CC1c1ccc(Br)cc1 (configuration not stated) returned VLA-4 inh 3, MEKK3 PB1 HTS 99, MEKK2mut PB1 HTS -1 and MEKK2wt PB1 HTS 108.
For CCOC(=O)CNC(=S)N(Cc1ccco1)Cc1ccccc1Cl the results were VLA-4 inh 2, MEKK3 PB1 HTS 103, MEKK2mut PB1 HTS 1 and MEKK2wt PB1 HTS 99.
`CN1CCN(CCCNC(=O)c2ccc(/C=C3\Sc4ccccc4N(Cc4ccc(F)cc4)C3=O)cc2)CC1` gave MEKK3 PB1 HTS 105, MEKK2mut PB1 HTS 41, MEKK2wt PB1 HTS 163*, MEKK2wt confirm 203, MEKK2mut confirm 66 and MEKK3-MEK5 inh 105.
